The record followed here is PubChem BioAssay (NCI).

Some test systems named below: SR leukemia; RPMI-8226 leukemia; OVCAR-8 ovarian; OVCAR-5 ovarian; OVCAR-4 ovarian; SK-OV-3 ovarian; IGROV1 ovarian; OVCAR-3 ovarian; HS 578T breast; NCI/ADR-RES ovarian.
Assay in all cases: NCI-60 one-dose screen, 48 h (100 = growth as untreated, 0 = no growth, -100 = all killed)
What all share (conditions): 10 µM unless noted

Molecules are shown by their SMILES. This is part of a sample that, as a whole, favours compounds with a hit. Of some 83,000 tested, about 20% had one in any assay.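 Assay: single dose, 48 h. Readout: percent growth (0 = no net growth; negative = cell death). Active: <10.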 Unmarked numbers belong to inactive results. The source made the active and inactive calls.

In the case of `CCCCCCCCCCCC[n+]1ccc2ccccc2c1`, the growth is -29.7% (active) in the assay on SR leukemia; -53.7% (active) with RPMI-8226 leukemia; -37% (active) in the assay with OVCAR-8 ovarian; 7.35% (active) in the assay on OVCAR-5 ovarian; -17.2% (active) in the assay on OVCAR-4 ovarian; -26.2% (active) in the assay with SK-OV-3 ovarian. The growth was -51.9% (active) in the assay with IGROV1 ovarian, -70.3% (active) in the assay on OVCAR-3 ovarian, 15.1% with HS 578T breast and 54.2% with NCI/ADR-RES ovarian.
As to `O=[N+]([O-])c1cc(-c2ccccc2)c(O)c([N+](=O)[O-])c1`, the growth in the assay on SR leukemia is 80.4%; in the assay on RPMI-8226 leukemia, 38.9%; with OVCAR-8 ovarian, 91.7%; in the assay with OVCAR-5 ovarian it was 94.6%; in the assay on OVCAR-4 ovarian, 62.6%; with SK-OV-3 ovarian, 83%. Further, the growth with IGROV1 ovarian is 106%; in the assay with OVCAR-3 ovarian, 69.7%; in the assay with HS 578T breast, 84.4%; with NCI/ADR-RES ovarian, 94.7%.
As for `O=C1C=CC(=O)N1c1cc(Cl)c(Cl)cc1Cl`, the growth was 81.5% in the assay with SR leukemia; 99.8% in the assay on RPMI-8226 leukemia; 102% with OVCAR-8 ovarian; 117% in the assay with OVCAR-5 ovarian; 98.8% with OVCAR-4 ovarian; 91.6% in the assay with SK-OV-3 ovarian. The growth in the assay on IGROV1 ovarian was 93.7%; in the assay with OVCAR-3 ovarian, 111%; in the assay on HS 578T breast, 137%; in the assay with NCI/ADR-RES ovarian, 104%.
As for `CC1(C)CCCC2=C1C(=O)N(SC(Cl)(Cl)Cl)C2=O`, the growth in the assay with SR leukemia is 77.2%; with RPMI-8226 leukemia it was 91.9%; in the assay on OVCAR-8 ovarian it was 102%; in the assay with OVCAR-5 ovarian, 103%; in the assay with OVCAR-4 ovarian, 98.2%; in the assay on SK-OV-3 ovarian it was 93.7%. Further, the growth is 103% with IGROV1 ovarian, 104% in the assay on OVCAR-3 ovarian, 102% in the assay on HS 578T breast and 105% with NCI/ADR-RES ovarian.
For the compound `O=[N+]([O-])c1ccc(C2N(Cc3ccc(Cl)cc3)CCN2Cc2ccc(Cl)cc2)cc1`, the growth in the assay with SR leukemia was 64.8%; in the assay with RPMI-8226 leukemia, 83.9%; with OVCAR-8 ovarian it was 91%; in the assay with OVCAR-5 ovarian it was 89.6%; in the assay with OVCAR-4 ovarian, 102%; in the assay with SK-OV-3 ovarian, 90.1%. Further, the growth in the assay on IGROV1 ovarian is 85.9%; in the assay on OVCAR-3 ovarian it was 91.3%; in the assay with HS 578T breast, 102%; with NCI/ADR-RES ovarian, 87.6%.
In the case of `NCCCN(CCCN)CCCNCc1c2ccccc2c(CNCCCN(CCCN)CCCN)c2ccccc12`, the growth in the assay with SR leukemia was 96.6%; with RPMI-8226 leukemia, 91.7%; in the assay with OVCAR-8 ovarian, 98.5%; in the assay on OVCAR-5 ovarian it was 108%; in the assay with OVCAR-4 ovarian, 99.8%; in the assay on SK-OV-3 ovarian, 100%. Further, the growth in the assay on IGROV1 ovarian was 114%; in the assay on OVCAR-3 ovarian it was 107%; in the assay on HS 578T breast it was 92.6%; with NCI/ADR-RES ovarian, 93.9%.
Regarding `CN=C(N)N/N=C(\c1ccccc1)c1ccc(Br)cc1`, the growth with SR leukemia is -15.2% (active); with RPMI-8226 leukemia, 27.5%; with OVCAR-8 ovarian it was 1.03% (active); in the assay on OVCAR-5 ovarian, 32.4%; in the assay with OVCAR-4 ovarian, 42.1%; in the assay with SK-OV-3 ovarian, -1.99% (active). The growth was -7.13% (active) in the assay on IGROV1 ovarian, 2.68% (active) with OVCAR-3 ovarian, 18.4% with HS 578T breast and 9% (active) in the assay on NCI/ADR-RES ovarian.
Take `O/N=C1\c2ccccc2-c2ccc(F)cc21`: the growth in the assay on SR leukemia was 91.2%; in the assay on RPMI-8226 leukemia, 85.8%; in the assay with OVCAR-8 ovarian it was 102%; in the assay with OVCAR-5 ovarian, 93.8%; in the assay with OVCAR-4 ovarian, 85.8%; with SK-OV-3 ovarian, 97.3%. Also, the growth in the assay with IGROV1 ovarian is 85.4%; in the assay on HS 578T breast, 120%; in the assay with NCI/ADR-RES ovarian, 107%.
For `CC12CCC(O)CC1=CCC1C2CCC2(C)C3=NN=CC3CC12` (stereo unspecified), the growth with SR leukemia is 60.1%; with RPMI-8226 leukemia it was 96.5%; in the assay with OVCAR-8 ovarian, 107%; in the assay on OVCAR-5 ovarian, 106%; with OVCAR-4 ovarian, 107%; in the assay with SK-OV-3 ovarian it was 115%. Also, the values for the growth in the assay with OVCAR-3 ovarian, in the assay on HS 578T breast and in the assay on NCI/ADR-RES ovarian were 116%, 95.6% and 98.6%, respectively.
For `O=C1Nc2ccc(Br)cc2C1=O`, the growth in the assay on SR leukemia is 81.9%; in the assay on RPMI-8226 leukemia, 96.4%; in the assay on OVCAR-8 ovarian, 100%; in the assay on OVCAR-5 ovarian it was 103%; with OVCAR-4 ovarian it was 93.2%; in the assay with SK-OV-3 ovarian it was 93.9%. The growth with IGROV1 ovarian was 97.9%; in the assay with OVCAR-3 ovarian, 90.5%; in the assay with HS 578T breast it was 95.7%; in the assay with NCI/ADR-RES ovarian it was 108%.
Take `C[n+]1ccccc1C[n+]1ccccc1`: the growth in the assay with SR leukemia is 88.6%; with RPMI-8226 leukemia, 108%; in the assay on OVCAR-8 ovarian it was 95.9%; in the assay on OVCAR-5 ovarian, 113%; with OVCAR-4 ovarian, 113%; in the assay with SK-OV-3 ovarian, 109%. Further, the growth is 130% with IGROV1 ovarian, 123% in the assay on OVCAR-3 ovarian, 121% with HS 578T breast and 113% in the assay with NCI/ADR-RES ovarian.
`O=C1/C(=C/c2ccccn2)CCc2ccccc21`: the growth was 51.2% with SR leukemia; 14.6% with RPMI-8226 leukemia; 109% in the assay on OVCAR-8 ovarian; 108% in the assay on OVCAR-5 ovarian; 104% in the assay with OVCAR-4 ovarian; 86.6% in the assay on SK-OV-3 ovarian. Besides, the growth in the assay on IGROV1 ovarian was 114%; in the assay on OVCAR-3 ovarian it was 109%; with HS 578T breast it was 98.1%; with NCI/ADR-RES ovarian, 106%.
`Cc1ccc(Nc2ccc(O)c3c2C(=O)c2c(O)ccc(Nc4ccc(C)cc4)c2C3=O)cc1`: the growth is 108% in the assay on SR leukemia; 96.6% with RPMI-8226 leukemia; 91.4% in the assay with OVCAR-8 ovarian; 106% with OVCAR-5 ovarian; 111% in the assay with OVCAR-4 ovarian; 108% with SK-OV-3 ovarian. For the same compound, the growth was 113% with OVCAR-3 ovarian, 103% in the assay with HS 578T breast and 107% in the assay on NCI/ADR-RES ovarian.
In the case of `CN1CCC(c2ccccc2)(c2ccccc2)C(=O)C1`, the growth in the assay with SR leukemia is 78.2%; with RPMI-8226 leukemia it was 41.7%; in the assay on OVCAR-8 ovarian, 95.9%; in the assay on OVCAR-5 ovarian, 86.8%; in the assay on OVCAR-4 ovarian, 57%; with SK-OV-3 ovarian, 103%. Further, the results for the growth with IGROV1 ovarian, with OVCAR-3 ovarian and in the assay with NCI/ADR-RES ovarian were 89.8%, 68.7% and 73.9%, respectively.
For `CN(Cc1ccccc1)c1ccc(SC#N)cc1`, the growth with SR leukemia is -6.68% (active); in the assay with RPMI-8226 leukemia it was 74.8%; in the assay with OVCAR-8 ovarian it was 85%; with OVCAR-5 ovarian, 106%; in the assay on OVCAR-4 ovarian, 68.9%; in the assay on SK-OV-3 ovarian, 112%. The growth is 98.8% in the assay on IGROV1 ovarian, 71.4% in the assay with OVCAR-3 ovarian, 89.7% in the assay with HS 578T breast and 86.7% in the assay on NCI/ADR-RES ovarian.
